Compound activity deposited in PubChem BioAssay by Broad Institute.
aSyn UTR act = Activators via SNCA 5'UTR binding, MLPCN; alpha-synuclein 5'UTR reporter, activators screen; activity score, % (tested at 7.5 µM), hits read low; 7.1% of 300,000 active; in the data active = activity score below about -60%
The depositor's hits bear a star. Not all results are given here.

SMILES	aSyn UTR act
COc1ccccc1NC(=S)NNC(=O)c1ccc(Cl)cc1Cl	-137*
Cc1nc(-c2ccc(NC(=O)c3ccccc3C)cc2)cs1	-123*
CC(=O)c1ccc(OC(C)c2nc3ccccc3s2)cc1 (configuration not stated)	-89*
Cc1cccc(-c2nnc(-c3ccccc3)o2)c1	-127*
O=C(Nc1ccc(Cl)cc1Cl)c1cc2ccccc2o1	-110*
Cc1ccc(CC(=O)Nc2nc3ccccc3s2)cc1	-96*
Cc1nc2sc(C(=O)Nc3ccccc3)c(N)c2c(C)c1[N+](=O)[O-]	-79*
Cc1cccc(Nc2nc(-c3ccc(F)cc3)cs2)n1	-137*
Cc1ccc2nc(-c3cccc(S(=O)(=O)N(C)C)c3)cn2c1	-171*
CC(=O)NC(c1ccc(C(C)C)cc1)c1ccc2cccnc2c1O (configuration not stated)	67
CC(=O)NC1=NN(C(C)=O)C(c2ccc(C(C)C)cc2)S1 (configuration not stated)	-77*
c1ccc(-c2noc(-c3ccc4ccccc4c3)n2)nc1	113
CCc1ccc(C2C(=O)c3ccccc3C2=O)cc1	-74*
CCc1c(C(=O)Nc2ccccc2C(N)=O)csc1C	-62*
CC(=O)NCCNC(=O)c1ccc(CSc2ccc(Cl)cc2)cc1	-132*
Cc1cc(OCC(=O)N(C)Cc2ccccc2)ccc1Br	-68*
COc1cccc(/C=N/N2CCN(c3ccccc3OC)CC2)c1	-93*
COc1cccc(-c2nc3ccc([N+](=O)[O-])cc3o2)c1	-120*
O=C(NCC(=O)N1CCCCCC1)c1ccc(Cl)cc1	-65*
CCOC(=O)C1CCN(C(=O)c2cc(COc3ccc(F)cc3F)on2)CC1	-144*
CCOC(=O)c1sc(NC(=O)c2ccc3ncsc3c2)nc1C	-89*
COc1ccc(OC)c(NC(=O)c2[nH]c(C)c(C(C)=O)c2C)c1	-85*
CC(=O)N1c2ccc(S(=O)(=O)N3CCC(C(=O)NCc4ccccc4Cl)CC3)cc2CC1C (configuration not stated)	-182*
Cc1cc(C(=O)CSc2ccccc2)cc(C)c1O	-160*
O=C(O)c1cccc(COc2ccccc2Cl)c1	103
SMILES	aSyn UTR act
Cc1ccc(C2CN=NC23CCc2ccccc2C3=O)cc1 (configuration not stated)	-80*
C[C@]12CCC(=O)C=C1CC[C@@H]1[C@@H]2[C@@H](O)C[C@]2(C=O)[C@@H](C(=O)CO)CC[C@@H]12	-78*
N/C(=N\OC(=O)c1ccncc1)c1cccc([N+](=O)[O-])c1	-70*
S=C(c1ccc(-c2ccc(Cl)cc2)o1)N1CCCCC1	-150*
CC(C)(C)C(=O)Nc1nnc(SCc2ccc(F)cc2)s1	-82*
Cc1cc(C(=O)COC(=O)c2ccc(Br)o2)c(C)n1Cc1ccco1	-116*
COc1ccc(C2=NOC(C(=O)NCC(C)C)C2)cc1 (configuration not stated)	-107*
CC(=O)c1ccc(N(C(=O)Cn2nnc3ccccc32)C(C(=O)NCc2ccccc2)c2ccccn2)cc1 (configuration not stated)	-106*
Cc1[nH]c2ccccc2c1/C=N/Nc1nc2ccccc2[nH]1	-228*
Cc1ccc(Cn2c(CCNc3nc(-c4ccc(Cl)c([N+](=O)[O-])c4)cs3)nc3cc(Cl)c(Cl)cc32)cc1	-78*
Cc1cc(=O)oc2cc(NC(=O)C3COc4ccccc4O3)ccc12 (configuration not stated)	-62*
CCOc1ccc(C(=O)COC(=O)c2cc([N+](=O)[O-])ccc2N2CCOCC2)cc1	-115*
O=C(CN1CC(=O)Nc2ccccc21)Nc1ccc(F)c(F)c1	-94*
COc1ccccc1C(=O)NN=C1CCN(Cc2ccccc2)CC1	-73*
CCN(CC)c1ccc(NC(=O)c2cc(Cl)ccc2OC)cc1	-63*
COC(=O)Nc1nc2ccc(C(=O)c3ccc(F)cc3)cc2[nH]1	99
COc1cccc(/C=N/Nc2cc(N3CCOCC3)ncn2)c1O	72
COc1ccccc1C(=O)NNC(=O)c1cccc(Br)c1	-115*
O=C(Nc1ccc(Cl)c(Cl)c1)Nc1nccs1	-64*
C=CCn1cccc(C(=O)Nc2ccc(SC)cc2)c1=O	-155*
CCn1c(-c2cc(-c3ccc(OC(C)C)cc3)nc3ccccc23)n[nH]c1=S	-104*
Oc1ccc(Cl)cc1-c1cc(-c2ccccc2)n[nH]1	-99*
O=C(O)C[C@H](O)C[C@H](O)/C=C/c1c(C2CC2)nc2ccccc2c1-c1ccc(F)cc1	104
CCC1(c2ccc(Cl)cc2)NC(=S)N(c2ccc(C)cc2)N1 (configuration not stated)	-308*
N/C(=N\OC(=O)c1ccc(Cl)cc1)c1cccnc1	-187*
SMILES	aSyn UTR act
Cc1ccc(O)c(C2=NNC(c3ccc(Cl)cc3)C2)c1 (configuration not stated)	-128*
COc1ccc(O)c(/C=N/NC(=O)c2c(C)nnn2-c2nonc2N)c1	64
Nc1cccc2c1C(=O)N(CCOc1ccc(F)cc1)C2=O	-118*
COCCCNC(=S)NNC(=O)C1CC1c1ccc(C(C)(C)C)cc1 (configuration not stated)	-100*
NC(=O)c1c(NC(=O)c2cccnc2)sc2c1CCCCC2	-177*
c1ccc2oc(C3=NNC(=NC4CC4)SC3)cc2c1	-135*
O=C(c1ccco1)N1CCC(c2ccccc2)C1 (configuration not stated)	-109*
O=C1C(Cl)=C(NCCN2CCCCC2)C(=O)c2ccccc21	54
CCC(C)c1ccc(Nc2ncccc2C#N)cc1 (configuration not stated)	-176*
Cc1cc(=O)oc2cc(OCc3cc4c(cc3Cl)OCO4)ccc12	-66*
O=C(COC(=O)c1ccccc1Nc1ccc(SC(F)F)cc1)NC1CC1	-100*
COc1ccc2nc(C)cc(N/N=C/c3cccc(OC)c3O)c2c1	100
COC(=O)N/N=C/c1cccc(OCCSc2ccc(Cl)cc2)c1	-82*
CC1=CC(C)(C)Nc2ccccc21	92
O=C(N/N=C/C=C\c1ccco1)c1ccccn1	-145*
c1ccc2cc(OCc3nc4ccccc4[nH]3)ccc2c1	-167*
O=C(Nc1ccccn1)c1ccc(Br)s1	-191*
COc1ccc(S(=O)(=O)Oc2ccc3ccccc3c2)cc1	-93*
CCC1=NN2C(=N)/C(=C\c3ccc(OCCOc4ccccc4)c(OC)c3)C(=O)N=C2S1	-125*
COCc1cc(CN2CCCC2)c(O)c2ncccc12	59
Cc1ccc(NC(=O)CCc2c(C)nn(-c3ccc(N4CCCCC4)nn3)c2C)cc1F	-85*
COC(=O)N/N=C/c1ccc([N+](=O)[O-])s1	-142*
COC(=O)C(C)N1C(=O)S/C(=C/c2cc(C)n(C(C)C)c2C)C1=O (configuration not stated)	-127*
c1ccc(N=Nc2ccc3cccccc2-3)cc1	-259*
COc1ccc(NC(=O)c2cc(C)nn2-c2ccccc2)cc1	-73*
SMILES	aSyn UTR act
O=C(NCCc1ccccc1)c1ccc2nccnc2c1	63
N/C(=N\OC(=O)c1ccc(Cl)c(Cl)c1)c1cccnc1	-138*
Oc1ccc(/C=N/Nc2nccnc2Cl)c(O)c1	88
CC1CCN(Cc2c(C(=O)N/N=C/c3ccccc3O)nnn2-c2nonc2N)CC1	65
C(=N\N=C\c1cccs1)/c1cccs1	-178*
Cn1nnnc1SCc1ccc(C(=O)Nc2ccccc2F)cc1	-86*
c1ccc(SCc2nc(-c3ccccn3)no2)cc1	-146*
O=C(Nc1nnc(-c2ccccc2)o1)C1CCCCC1	-63*
O=C(OCc1nc2ccccc2s1)c1cccs1	-197*
c1ccc(Nc2cccc(Nc3ccccc3)c2)cc1	-86*
COc1ccc(C(=O)Nc2cccc(OC(=O)c3ccco3)c2)cc1	-113*
CC(C)(C)c1ccc(C(=O)Nc2cccc(-n3cnnn3)c2)cc1	-85*
